# Reference: PubChem BioAssay (NCI)
# The panel holds about 83,000 compounds, 20% with a hit somewhere; the sample as a whole holds those more often.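 Percent growth is the endpoint: 0 to 100 indicates growth inhibition (40 means 60% inhibition), 0 means no net growth, and negative values indicate cell death.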 A number with no mark means an inactive call. Activity calls are given as the source filed them. The calls were made as follows: active = growth percent below 10; inactive = the rest.
# Test system: HOP-92 NSCLC
# Assay: NCI-60 one-dose screen, 48 h (100 = growth as untreated, 0 = no growth, -100 = all killed)
# Conditions: 10 µM unless noted
row,Structure (SMILES),growth
1,CCn1cc(C(=O)N/N=C/c2ccc(Br)cc2)c(=O)c2cc(F)c(N3CCNC(C)C3)c(F)c21 (configuration not stated),61.2%
2,CCSC1=CC(=O)c2ccccc2C1=O,-2.5% (active)
3,N#Cc1c(NC(=O)c2cccs2)[n+]([O-])c2ccc(Cl)cc2[n+]1[O-],94.8%
4,O=C(c1ccc(Cl)cc1Cl)N1c2ccccc2Sc2ccccc21,71.5%
5,CN(C)c1ccc(/C=C/C(=O)c2ccc(Nc3nc(Nc4ccc(F)cc4)nc(Nc4ccc(Cl)cc4)n3)cc2)cc1,51.3%
6,CCN1C(=O)N(CC)C2C1NN=c1s/c(=C3\C(=O)N(CCc4ccccc4)c4ccccc43)c(=O)n12 (configuration not stated),38.1%
7,Cn1c(/C=C/[N+](=O)[O-])cc2ccccc21,84%
8,CCN(CCO)CC(C)Nc1ccc([N+](=O)[O-])c2sc3ccccc3c(=O)c12 (configuration not stated),-0.953% (active)
9,CCOC(=O)C1CCN(c2ccc(N3C[C@@H](CNCc4ccc(C(=N)N)cc4)OC3=O)cc2)CC1,90.8%
10,CC1=NN(c2ccc(Cl)cc2)CC1(C)N=O (configuration not stated),83.3%
11,CCN1C(=O)N(CC)C2C1NN=c1s/c(=C\c3ccccc3Br)c(=O)n12 (configuration not stated),19.5%
12,Cc1cc(N2CCN(C)CC2)nc(NCc2cc(Nc3ccnc4cc(Cl)ccc34)ccc2F)n1,5.13% (active)
13,c1ccc2cc(Cn3c[n+](Cc4ccc5ccccc5c4)c4ccccc43)ccc2c1,-27.7% (active)
14,Cc1ccc2[nH]c(-c3ccc(S(C)(=O)=O)cc3)c(/C=N/N=C(N)N)c2c1,59.9%
15,COc1ccc(-c2cc(C(=O)N3N=C(c4ccc(N)cc4)CC3c3ccccc3)c3ccccc3n2)cc1 (configuration not stated),34.5%
16,COc1cccc(/C=C/C(=O)c2cc3c(N)c(C(=O)Nc4cccc(Cl)c4C)sc3nc2C)c1,20.3%
17,O=C(CBr)CN1C(=O)c2ccccc2C1=O,-10.6% (active)
18,C=C(CN1CC=CCC1)[C@@H]1CC[C@]2(CO)CC[C@]3(C)[C@H](CC[C@@H]4[C@@]5(C)CC[C@H](O)C(C)(C)[C@@H]5CC[C@]43C)[C@@H]12,92.4%
19,N=C(N)c1ccc(-c2ccc(-c3ccc(Cl)cc3)o2)o1,39.5%
20,CC(O)c1ncc(/C=C2\SC(=S)N(Cc3ccccc3)C2=O)s1 (configuration not stated),73.4%
21,O=C(/C=C\c1ccco1)/C=C/c1ccco1,107%
22,CCCCNC1=C(OCC)C(=O)c2ccccc2C1=O,74.5%
23,C#CC#CC#CC#CC#CC#CC#CC#CC[C@H]1OC[C@H](COC(=O)O[C@@H](C(=O)O[C@H]2C[C@@]3(O)[C@@H](OC(=O)c4ccccc4)[C@@H]4[C@]5(OC(C)=O)CO[C@@H]5C[C@H](O)[C@@]4(C)C(=O)[C@H](OC(C)=O)C(=C2C)C3(C)C)[C@@H](NC(=O)c2ccccc2)c2ccccc2)O1,57.7%
24,CCn1c2ccc(O)cc2c2c(C)c3c[n+](C(C)C)ccc3c(C)c21,51.2%
25,C=CCOC(=O)C1=C(C)NC(=O)NC1c1c(Cl)n(C)c2ccccc12 (configuration not stated),55.3%

# Test system: NCI-H522 lung
# Assay: as above
# Conditions: 10 µM unless noted
row,Structure (SMILES),growth
1,COc1ccc2c(c1)c(-c1ccc(-c3cn(C)c4ccc(OC)cc34)[nH]1)cn2C,-47.8% (active)
2,Cc1cscc(C)c1=S,50.8%
3,CN1CCN(c2ccc3c(c2)nc(NNC(=O)c2cnccn2)c2cccn23)CC1,15.7%
4,CCSC1=CC(=O)c2ccccc2C1=O,-20.9% (active)
5,CN(C)c1ccc(/C=C/C(=O)c2ccc(Nc3nc(Nc4ccc(F)cc4)nc(Nc4ccc(Cl)cc4)n3)cc2)cc1,56.4%
6,CCN1C(=O)N(CC)C2C1NN=c1s/c(=C3\C(=O)N(CCc4ccccc4)c4ccccc43)c(=O)n12 (configuration not stated),-5.28% (active)
7,CC(O)c1ncc(/C=C2\SC(=S)N(Cc3ccccc3)C2=O)s1 (configuration not stated),5.34% (active)

# Test system: A549/ATCC NSCLC
# Assay: as above
# Conditions: 10 µM unless noted
row,Structure (SMILES),growth
1,O=C(O)C1CN(c2cccc(Cl)c2)N(c2cccc(Cl)c2)C1=O (configuration not stated),105%
2,COc1ccc2c(c1)c(-c1ccc(-c3cn(C)c4ccc(OC)cc34)[nH]1)cn2C,28.8%
3,CCN1CCN(CC(=O)Nc2nc3ccc(NCc4ccc(Br)cc4)cc3s2)CC1,64.5%
4,CC(C)c1ccc(-n2c(=S)[nH]c3sc4c(c3c2=O)CCC(=O)C4)cc1,71.1%
5,Cc1nc2sc(C(=O)Nc3cccc(Cl)c3)c(N)c2cc1C(O)c1ccccc1 (configuration not stated),21.1%
6,Cc1cscc(C)c1=S,88.1%
7,COc1ccc(C2=NN(C(=O)c3cc(OC)c(OC)c(OC)c3)C(c3ccc(N(C)C)cc3)C2)cc1 (configuration not stated),30%
8,CN(C)c1ccc(/C=C2/C=C(c3ccccc3)OC2=O)cc1,96.4%
9,CN1CCN(c2ccc3c(c2)nc(NNC(=O)c2cnccn2)c2cccn23)CC1,21.9%
10,CN(CCC#N)c1ccc(/C=C2\NC(=O)NC2=O)cc1,111%
11,COc1ccc(C(c2cc(OC)c(OC)c(OC)c2)N2CCCC2)cc1 (configuration not stated),77.7%
12,O=C(/C=C/c1ccc(Br)cc1)c1ccc(-n2cc(CN3CCN(c4cc5c(cc4F)c(=O)c(C(=O)O)cn5C4CC4)CC3)nn2)cc1,87.3%
13,CCOC(=O)n1cc(-c2nonc2-c2cn(C)c3ccccc23)c2ccccc21,40.1%
14,CCOC(=O)c1n[nH]n2c1nc(=O)c1cnn(C)c12,86.7%
15,C#CC#CC#CC#CC#CC#CC#CC#CCC1OCC(COC(=O)O[C@@H](C(=O)O[C@H]2C[C@@]3(O)[C@@H](OC(=O)c4ccccc4)[C@@H]4[C@]5(OC(C)=O)CO[C@@H]5C[C@H](O)[C@@]4(C)C(=O)[C@H](OC(C)=O)C(=C2C)C3(C)C)[C@@H](NC(=O)c2ccccc2)c2ccccc2)O1 (some centres not stated),18.7%
16,CCn1cc(C(=O)N/N=C/c2ccc(Br)cc2)c(=O)c2cc(F)c(N3CCNC(C)C3)c(F)c21 (configuration not stated),45.3%
17,CCSC1=CC(=O)c2ccccc2C1=O,93.2%
18,N#Cc1c(NC(=O)c2cccs2)[n+]([O-])c2ccc(Cl)cc2[n+]1[O-],122%
19,O=C(c1ccc(Cl)cc1Cl)N1c2ccccc2Sc2ccccc21,54.2%
20,CN(C)c1ccc(/C=C/C(=O)c2ccc(Nc3nc(Nc4ccc(F)cc4)nc(Nc4ccc(Cl)cc4)n3)cc2)cc1,53%

row,Structure (SMILES),growth
1,CCN1C(=O)N(CC)C2C1NN=c1s/c(=C3\C(=O)N(CCc4ccccc4)c4ccccc43)c(=O)n12 (configuration not stated),16.1%
2,Cn1c(/C=C/[N+](=O)[O-])cc2ccccc21,48%
3,CCN(CCO)CC(C)Nc1ccc([N+](=O)[O-])c2sc3ccccc3c(=O)c12 (configuration not stated),12.2%
4,CCOC(=O)C1CCN(c2ccc(N3C[C@@H](CNCc4ccc(C(=N)N)cc4)OC3=O)cc2)CC1,104%
5,CC1=NN(c2ccc(Cl)cc2)CC1(C)N=O (configuration not stated),99.9%
6,CCN1C(=O)N(CC)C2C1NN=c1s/c(=C\c3ccccc3Br)c(=O)n12 (configuration not stated),12.3%
7,Cc1cc(N2CCN(C)CC2)nc(NCc2cc(Nc3ccnc4cc(Cl)ccc34)ccc2F)n1,-17% (active)
8,c1ccc2cc(Cn3c[n+](Cc4ccc5ccccc5c4)c4ccccc43)ccc2c1,30.9%
9,Cc1ccc2[nH]c(-c3ccc(S(C)(=O)=O)cc3)c(/C=N/N=C(N)N)c2c1,46.2%
10,COc1ccc(-c2cc(C(=O)N3N=C(c4ccc(N)cc4)CC3c3ccccc3)c3ccccc3n2)cc1 (configuration not stated),39.4%
11,COc1cccc(/C=C/C(=O)c2cc3c(N)c(C(=O)Nc4cccc(Cl)c4C)sc3nc2C)c1,3.76% (active)
12,O=C(CBr)CN1C(=O)c2ccccc2C1=O,103%
13,C=C(CN1CC=CCC1)[C@@H]1CC[C@]2(CO)CC[C@]3(C)[C@H](CC[C@@H]4[C@@]5(C)CC[C@H](O)C(C)(C)[C@@H]5CC[C@]43C)[C@@H]12,94.8%
14,N=C(N)c1ccc(-c2ccc(-c3ccc(Cl)cc3)o2)o1,-64.6% (active)
15,CC(O)c1ncc(/C=C2\SC(=S)N(Cc3ccccc3)C2=O)s1 (configuration not stated),105%
16,O=C(/C=C\c1ccco1)/C=C/c1ccco1,102%
17,CCCCNC1=C(OCC)C(=O)c2ccccc2C1=O,99.2%
18,C#CC#CC#CC#CC#CC#CC#CC#CC[C@H]1OC[C@H](COC(=O)O[C@@H](C(=O)O[C@H]2C[C@@]3(O)[C@@H](OC(=O)c4ccccc4)[C@@H]4[C@]5(OC(C)=O)CO[C@@H]5C[C@H](O)[C@@]4(C)C(=O)[C@H](OC(C)=O)C(=C2C)C3(C)C)[C@@H](NC(=O)c2ccccc2)c2ccccc2)O1,49.6%
19,CCn1c2ccc(O)cc2c2c(C)c3c[n+](C(C)C)ccc3c(C)c21,69.1%
20,C=CCOC(=O)C1=C(C)NC(=O)NC1c1c(Cl)n(C)c2ccccc12 (configuration not stated),103%
